Only some compounds are listed: those with a hit (about 3.8% of all), similar ones and a draw of the others.
TIM10 inh: inhibits growth of TIM10 yeast strain; S. cerevisiae TIM10 strain growth, BacTiter-Glo luminescence, 24 h; inhibition, % at 10 µM; 1.4% of 330,000 active; AID 463195;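 active means inhibition of 40% or more at the single tested concentration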;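 further: wild-type TIM10 isogenic control strain grown at permissive 25 °C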
NLRP3 yeast inh: NALP3 inhibition in yeast; Yeast reconstituted NLRP3/ASC/caspase-1, beta-gal luminescence, 24 h; AID 2825; 0.39% of 330,000 active; inhibition, % at 10 µM;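 active means inhibition of 50% or more; inactive means inhibition below 50%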;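 further: plate controls were induced DMSO wells for no effect and uninduced yeast grown without galactose for full effect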
tim23-1 inh: inhibits growth of tim23-1 mutant yeast; inhibition, % at 20 µM; S. cerevisiae tim23-1 growth, BacTiter-Glo luminescence, 24 h; 1.3% of 330,000 active;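 active means growth inhibition of the mutant yeast at or above 50%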;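 further: temperature-sensitive mutant grown at 25 °C; plate controls were DMSO-treated mutant yeast for no effect and medium wells lacking yeast for full effect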
Yeast superoxide: caloric restriction mimetics inhibiting age-related superoxide in yeast; S. cerevisiae aged cells, superoxide DHE fluorescence; active compounds read low; superoxide response (% of plate mean), % at 10 µM; 0.18% of 330,000 active; AID 2690;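 active means superoxide response under a set limit, about three screen SD below normal, cut at about 65% in these data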;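 further: yeast aged for seven days with compound at 30 °C before DHE staining; 100% = average MFI of all compound-treated wells on the plate with controls excluded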
tim10-1 inh: tim10-1 yeast growth inhibition; S. cerevisiae tim10-1 ts strain growth, BacTiter-Glo, 24 h; inhibition, % at 20 µM; 2.2% of 330,000 active;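 active means inhibition of at least 40%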;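 further: mutant grown at 25 °C; 0% = DMSO wells with yeast and 100% = wells holding no yeast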
tim10-1 confirm: confirmation of tim10-1 mutant yeast growth inhibitors | S. cerevisiae tim10-1 ts strain growth, BacTiter-Glo, 24 h | 56% of 7,400 active | inhibition, % at 20 µM | shares compounds with tim10-1 inh;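 active means inhibition of yeast growth at or above a set limit in either of two repeat tests at 20 µM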;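 further: tim10-1 mutant grown at permissive 25 °C to find synthetic lethal compounds; 0% = DMSO yeast wells and 100% = medium wells without yeast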
tim10 confirm: TIM10 yeast growth inhibition, confirmed | S. cerevisiae tim10 strain growth, BacTiter-Glo luminescence, 24 h | inhibition, % at 10 µM | shares compounds with TIM10 inh | 63% of 4,600 active;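 active means inhibition of yeast growth at or above a set limit in either of two replicates at 10 µM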;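 further: this counterscreen used the strain with wild-type TIM10; 0% = yeast with DMSO and 100% = medium wells lacking yeast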
tim23-1 confirm: confirmation of tim23-1 mutant yeast growth inhibitors; shares compounds with tim23-1 inh; S. cerevisiae tim23-1 growth, BacTiter-Glo luminescence, 24 h; inhibition, % at 20 µM; 83% of 4,400 active; AID 463218;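 active means inhibition above about 39% in either of two replicate wells at 20 µM, limit read from the data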;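 further: temperature-sensitive tim23-1 mutant grown at 25 °C; 0% = DMSO wells with yeast and 100% = medium wells without yeast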
* hit, by the source's call; · = no result given.

SMILES	TIM10 inh	NLRP3 yeast inh	tim23-1 inh	Yeast superoxide	tim10-1 inh	tim10-1 confirm	tim10 confirm	tim23-1 confirm
Cc1ccc(C(=O)O/N=C(\N)c2ccccc2)c(Cl)c1	74.4*	35.5	83.1*	124.1	71.2*	59.3*	80.8*	86.0*
Cc1nc2ccc(NC(=O)Cc3c(F)cccc3Cl)cc2s1	3.2	20.4	24.7	83.5	-2.6	·	·	·
CCN(CC)Cc1ccc(NC(=O)c2sc3cc(Cl)ccc3c2Cl)cc1	44.0*	27.9	18.6	92.4	17.7	·	39.8*	·
O=C(Nc1nc2c(Br)cccc2s1)C1CC1	19.9	-0.6	79.8*	73.4	46.2*	36.4*	·	75.7*
CCCN1C(=O)/C(=C/c2nc3ccccc3c(=O)[nH]2)c2ccccc21	42.4*	10.5	52.0*	91.6	50.7*	35.7*	15.9	54.5*
COc1ccc2cc3cc(C(=O)N4CCN(c5ccccn5)CC4)oc3nc2c1	55.1*	21.7	54.0*	110.9	43.8*	27.2	58.8*	-2.1
CCOc1ccccc1OCCCC(=O)NNC(=O)c1nn(C)c(=O)c2ccccc12	6.0	2.2	-14.6	105.0	7.4	·	·	·
CN(C)CCCN(C(=O)c1cccs1)c1nc2cc3c(cc2s1)OCO3	11.0	17.3	12.7	88.2	19.2	·	·	·
O=C(Oc1ccc(C(=S)N2CCOCC2)cc1)c1ccc([N+](=O)[O-])cc1[N+](=O)[O-]	4.4	5.8	34.5	98.8	34.9	·	·	·
CCOc1ccc(/C=C/C(=O)c2c(O)cc(C)oc2=O)cc1	19.8	15.9	43.4	107.0	25.0	·	·	·
O=C(N/N=C/c1ccccn1)c1sc2ccccc2c1Cl	17.0	33.7	75.7*	108.9	47.6*	41.0*	·	63.8*
CCOc1ccc(S(=O)(=O)N2CCN(C(=O)c3ccc(-n4cncn4)c([N+](=O)[O-])c3)CC2)cc1	2.8	3.1	-15.6	99.2	2.5	·	·	·
CC1CC2(CCCCC2)N2C(=O)C(=O)c3cccc1c32 (configuration not stated)	28.7	4.0	69.1*	147.0	42.1*	52.2*	·	78.8*
COc1ccccc1N1CCN(C(=O)c2cc3c(C)nc4ccccc4c3o2)CC1	17.7	21.8	54.2*	79.3	48.9*	16.5	·	33.5
COc1ccc(S(=O)(=O)N2CCC(C(=O)c3ccc4c(c3)OCCO4)CC2)cc1	59.7*	41.5	59.1*	99.5	55.0*	55.0*	55.1*	55.0*
COc1ccc(CN2C(=O)[C@H]3Cc4c([nH]c5ccccc45)C(C)(C)N3C2=O)cc1	41.3*	6.9	51.5*	92.4	48.5*	39.3*	36.5*	46.9*
O=c1[nH][nH]c(-c2ccccc2O)c1C(C[N+](=O)[O-])c1ccc(Br)cc1 (configuration not stated)	53.4*	32.8	61.6*	118.1	51.8*	43.5*	-22.4	65.4*
O=C(N/N=C/c1ccc(Br)cc1)c1ccccc1-n1cccc1	36.7	9.0	54.1*	101.2	42.4*	37.0*	·	51.1*
Cc1cccn2c(=O)c(/C=C(\C#N)C(=O)NCc3ccco3)c(N3CCCCC3)nc12	-11.0	-0.5	-23.2	120.8	-7.4	·	·	·
O=[N+]([O-])c1ccc(O)c(/C=N/n2c(-c3ccccc3)n[nH]c2=S)c1	-7.4	25.7	34.0	107.8	18.9	·	·	·
CCCn1nc(NC(=O)c2cccs2)c2cc3ccccc3nc21	23.9	26.9	52.1*	98.5	49.1*	37.0*	·	51.2*
CC1CCCCC1NC(=O)/C(C#N)=C/c1ccccc1F (configuration not stated)	85.4*	20.6	83.8*	103.3	88.9*	86.8*	88.4*	83.9*
O=C(NCCOc1ccccc1)C1CCC(=O)N(CCN2CCOCC2)C1 (configuration not stated)	3.1	3.7	0.3	85.9	-8.9	·	·	·
c1ccc2[nH]c(-c3cnco3)cc2c1	0.4	20.7	6.7	93.2	-13.5	·	·	·
CCn1c(/C=C2\C(=O)N(C)c3ccccc32)nc2ccccc2c1=O	43.4*	13.7	51.6*	105.8	45.5*	39.0*	25.1	52.4*

Screening results: PubChem BioAssay, several laboratories
